Experimental findings from ChEMBL document CHEMBL3988442, “University of Dundee, Small-Polar-MMV Screening Library” (2021) are described below.

Each structure is given as a SMILES string. The whole screen tested about 38,000 compounds, of which about 1,200 (3.2%) showed an effect of 50% or more. The median lay at about -58%. The entries come from a sample that favours strong results as a whole.

In this test the test system is Plasmodium falciparum. Put plainly: Calibr Malaria Delayed Death Assay SOP. The format is functional, organism-based. Also noted: scale not given: in the data most compounds retested in dose-response had high values. To be noted: concentration 4.99e-06 (unit not given; other assays of the set use mol/L).
Regarding `Cc1cccc(NC(=O)c2sc(C)nc2C)n1`, the “Percent Effect” value is -70.67%.

In the case of `CN(C)C(C)(C)CNCc1cn(C)nc1-c1cccnc1.Cl`, the “Percent Effect” value is on record as -6.426%.

With `Cc1ccc(S(=O)(=O)Nc2ccc(C)c(C(=O)O)c2)s1`, the “Percent Effect” value is given as -129.6%.

For the molecule `O=C1NCC2(CCCN(Cc3ccccc3OCCO)C2)O1` (centres undefined), the “Percent Effect” value is -55.51%.

As to `CC1c2ncc(COc3cccnc3)n2CCN1C(=O)C1=CCCCC1.O=C(O)C(F)(F)F` (centres undefined), the “Percent Effect” value is -13.51%.

Consider `CC(C)CCN1CCN(CC(=O)Nc2ccc3nsnc3c2)CC1`, for which the “Percent Effect” value is -73.84%.

Take `CCCN(CCC)C(=O)CN(C)Cc1cnc(C)s1`: the “Percent Effect” value stood at -123.6%.

`CCCc1ccc(CN2CCC3(CC2)CNC(=O)C3)o1`: the “Percent Effect” value was 20.41%.

`CCn1cnnc1C1CCN(C(=O)c2cc(C)c(C)s2)CC1`: the “Percent Effect” value was -85.96%.

For `NC(=O)CN(C(=O)c1c[nH]c2ncccc12)C1CCCC1`, the “Percent Effect” value is listed as -54.97%.

Regarding `Cc1oc(-c2nc(C#N)c(NC(C)C)o2)cc1S(=O)(=O)N1CCCC1`, the “Percent Effect” value is recorded as -121.8%.

`CCc1c(C)nc2ccccc2c1N1CCC(C(=O)NC)CC1`: the “Percent Effect” value is listed as 51%.

For `c1ccc(CCN2CCN(c3ccc4nncn4n3)CC2)nc1`, the “Percent Effect” value is recorded as -102.7%.

`Cn1c2c(c(=O)n1C)CN(C(=O)c1cnccn1)CCC2`: the “Percent Effect” value amounted to -106.6%.

Regarding `CSc1ccc(-c2nc(CN3CCNCC3C)c(C)o2)cc1` (centres undefined), the “Percent Effect” value is 34.18%.

Turning to `CN(C)CCCNC(=O)c1nc(Cc2c(Cl)cccc2Cl)no1`, the “Percent Effect” value is listed as -74.09%.

On to `Cc1sc2ncnc(N3CCCC3Cn3cccn3)c2c1C` (centres undefined), for which the “Percent Effect” value is given as -55.32%.

For `COc1c[nH]c(C(=O)N2CCN(c3ccccc3)CC2)cc1=O`, the “Percent Effect” value is recorded as -92.19%.

For `CCCn1ccnc1CN1CCc2[nH]cnc2C1Cc1ccccc1` (centres undefined), the “Percent Effect” value is listed as 64.79%.

With `COCCNC(=O)C[C@@H]1COC[C@H]2CN(C(=O)C3CCOCC3)C[C@@H]12`, the “Percent Effect” value is on record as -84.55%.

On to `CN(C)c1ccc(C(=O)NCc2csc(Br)c2)cn1`, for which the “Percent Effect” value is -36.5%.

`C[C@@H]1CN(C2(C(=O)N3CCOCC3)Cc3ccccc3C2)C[C@H](C)O1`: the “Percent Effect” value is -24.87%.

For the molecule `Cc1cc(N2CCC(NC(=O)CCc3ccco3)CC2)nc(C)n1`, the “Percent Effect” value is reported as -35.38%.

As to `Cc1cc(N2CCCC(c3[nH]ncc3Cc3ccccc3)C2)nc(N)n1` (centres undefined), the “Percent Effect” value came to 72.87%.

With `O=C1CCCN1CCN1CCCC(c2ccn[nH]2)C1` (centres undefined), the “Percent Effect” value is 13.33%.

As to `Cn1cnc2c1C(COCC1CC1)CN(c1ncccn1)C2.O=C(O)C(F)(F)F.O=C(O)C(F)(F)F` (centres undefined), the “Percent Effect” value is -186%.

Regarding `O=C(CCCn1cncn1)NC1CCc2nccn2C1` (centres undefined), the “Percent Effect” value was -11.39%.

`CCc1cnc(N)nc1NCCC(=O)NC1CCCCC1`: the “Percent Effect” value is recorded as -82.55%.

For `COc1cc(-c2n[nH]c(CCN)n2)cc(OC)c1OC`, the “Percent Effect” value is given as -46.27%.

Take `Fc1ccc(C2(CNCCc3cccs3)CCOC2)cc1` (centres undefined): the “Percent Effect” value is reported as 43.71%.

On to `Cc1sc2nc(C(F)(F)F)nc(N3CCN(S(C)(=O)=O)CC3)c2c1C`, for which the “Percent Effect” value is -77.64%.

Take `Cn1cc(CN2CCCC3(COCCN(c4cccnc4)C3)C2)cn1.O=C(O)C(F)(F)F.O=C(O)C(F)(F)F` (centres undefined): the “Percent Effect” value is -73.12%.

Take `COc1ccccc1C1(CNCc2cccc(O)c2)CCOCC1`: the “Percent Effect” value is reported as 82.33%.

As for `Cc1nc(C)n(CC2CCCN2Cc2ncc(-c3ccccc3)o2)n1` (centres undefined), the “Percent Effect” value is listed as 26.63%.

For `CC[C@H]1CN2CC[C@H]1C[C@@H]2CNC(=O)Nc1cccc(C(F)(F)F)c1`, the “Percent Effect” value is recorded as -88.31%.

For `Cn1cc(CN2CCCC(CCc3ccc(F)c(F)c3)C2)cn1` (centres undefined), the “Percent Effect” value turned out to be 69.99%.

For `O=C(CN(Cc1ccco1)C1CC1)Nc1ccc(Br)cn1`, the “Percent Effect” value was -177.6%.

Consider `COc1cc(OC)c(C2CC(=O)Oc3cc(C)[nH]c(=O)c32)c(OC)c1` (centres undefined), for which the “Percent Effect” value is recorded as -23.56%.

On to `CC(c1cccc(O)c1)N(C)S(=O)(=O)c1cccnc1` (centres undefined), for which the “Percent Effect” value is reported as 70.34%.

As for `CC(=O)c1c(O)n(C)c2ccccc12`, the “Percent Effect” value was -129.1%.

`COc1cccc([C@@H]2CCN(Cc3[nH]nc(C)c3Cl)C[C@H]2O)c1`: the “Percent Effect” value was -13.94%.

For the molecule `CN1CCN(c2ccccc2CNC(=O)Cc2cccc(F)c2)CC1`, the “Percent Effect” value came out at 77.21%.

For `O=C(O)C(F)(F)F.OCCN1CCC2(CCc3cc(-c4ccoc4)ccc32)CC1`, the “Percent Effect” value is given as 60%.

Turning to `COc1cccc(C2(C(=O)NC3CCc4nccn4C3)CCCC2)c1` (centres undefined), the “Percent Effect” value is given as 52%.

As for `CS(=O)(=O)N1CCN(C(=O)c2cc(-c3ccc(Br)s3)n[nH]2)CC1`, the “Percent Effect” value is listed as 2.289%.

Consider `Cc1nc(CN2CCC(N(C)Cc3noc(C4CC4)n3)C2)oc1C` (centres undefined), for which the “Percent Effect” value was -157.8%.

As for `Cc1cccc(CN2CCC3(CCCN(Cc4cnn(C)c4)C3)C2)n1.O=C(O)C(F)(F)F.O=C(O)C(F)(F)F` (centres undefined), the “Percent Effect” value is reported as -27.4%.

With `Cn1ncc2c1CCCC2NCc1cccc(OC2CCCC2)c1` (centres undefined), the “Percent Effect” value was 2.699%.

Consider `CC(C)CNC(=O)N1C[C@H]2C[C@H](C(=O)NCc3ccccc3)[C@@H](C1)O2`, for which the “Percent Effect” value is given as -25.06%.

In the case of `CC(=O)N1CCC2(CCN(Cc3cccc(F)c3)CC2)CC1.O=C(O)C(F)(F)F`, the “Percent Effect” value was -62.85%.

In the case of `COCCC1(CNC(=O)Nc2ccc(-n3nccn3)cc2)CCC1`, the “Percent Effect” value was -17.2%.

For the molecule `O=C(O)C(F)(F)F.O=C(O)C(F)(F)F.O=C(O)C(F)(F)F.c1cnc(N2CCN(C3CCC[C@@H]4CN(CC5CC5)C[C@H]34)CC2)nc1` (some centres undefined), the “Percent Effect” value is reported as 48.04%.

As to `Cc1cccc(CN2CC3(CCN(C(=O)C4CC4)CC3)OCC2=O)n1`, the “Percent Effect” value was -86.74%.

As to `COc1ccc(CNc2nc(N3CCOCC3)ns2)cc1`, the “Percent Effect” value is -61.76%.
